Test system: Vero E6 infected with SARS-CoV-2
Test: inhibition of SARS-CoV-2 cytopathic effect; higher = more antiviral protection, active = above 15
Conditions: 48 h

Measured: inhibition of SARS-CoV-2 cytopathic effect

CN(C)Cc1ccc(-c2nc3cccc4c3n2CCNC4=O)cc1
inactive: 1 nM 0.51% | 8.33 nM 4.23% | 100 nM 3.95% | 833.33 nM 1.65% | 10000 nM 6.38%

CCOC(=O)[C@H](C)C[C@@H](Cc1ccc(-c2ccccc2)cc1)NC(=O)CCC(=O)O [sacubitril]
inactive: 1 nM -3.45% | 8.33 nM -0.1% | 100 nM -1.3% | 833.33 nM -3.34% | 10000 nM 2.18%

CCCCc1ncc(/C=C(\Cc2cccs2)C(=O)O)n1Cc1ccc(C(=O)O)cc1 [eprosartan]
inactive: 1 nM -1.35% | 8.33 nM -0.99% | 100 nM -0.35% | 833.33 nM -0.6% | 10000 nM 2.22%

O=C(Nc1ccccc1Br)N[C@@H]1CCN(c2ccc(C(F)(F)F)cn2)C1
inactive: 1 nM 3.02% | 8.33 nM 3.06% | 100 nM 1.72% | 833.33 nM 3.42% | 10000 nM 1.82%

CC(C)(CC(=O)N1CCCC1)NCC(=O)N1C[C@@H](F)C[C@H]1C#N
inactive: 1 nM 1.83% | 8.33 nM 0.33% | 100 nM -0.99% | 833.33 nM -1.3% | 10000 nM -0.94%

CCOc1cc2ncc(C#N)c(Nc3ccc(OCc4ccccn4)c(Cl)c3)c2cc1NC(=O)/C=C/CN(C)C [neratinib]
inactive: 1 nM 0.12% | 8.33 nM -2.36% | 100 nM -7.88% | 833.33 nM -0.85% | 10000 nM -8.5%

C[C@@H]1CC[C@@]2(OC1)O[C@H]1C[C@H]3[C@@H]4CC=C5C[C@@H](O)CC[C@]5(C)[C@H]4CC[C@]3(C)[C@H]1[C@@H]2C [diosgenin]
inactive: 1 nM -0.61% | 8.33 nM -0.09% | 100 nM 0.12% | 833.33 nM -2.38% | 10000 nM -1.29%

O=S(=O)(/N=C/c1c(O)ccc2ccccc12)c1cccs1
inactive: 1 nM 1.63% | 8.33 nM 2.5% | 100 nM 1.59% | 833.33 nM 1.88% | 10000 nM 0.08%

Cc1cccc(C)c1NC(=O)c1ccc(N)cc1 [ameltolide]
inactive: 1 nM 0.76% | 8.33 nM 1.03% | 100 nM 0.37% | 833.33 nM -0.04% | 10000 nM -2.67%

O[C@@H](Cc1ccncc1)C(Cl)(Cl)Cl
inactive: 1 nM 0.9% | 8.33 nM 1.38% | 100 nM 3.16% | 833.33 nM 0.72% | 10000 nM 0.84%

CNC(=O)c1c(-c2ccc(F)cc2)oc2cc(N(CCO)S(C)(=O)=O)c(C3CC3)cc12 [nesbuvir]
inactive: 1 nM 0.34% | 8.33 nM 0.12% | 100 nM 0.33% | 833.33 nM -1.14% | 10000 nM -3.08%

CCC(=O)O[C@@H]1CC(=O)O[C@H](C)C/C=C/C=C/[C@H](O)[C@H](C)C[C@H](CC=O)[C@H](O[C@@H]2O[C@H](C)[C@@H](O[C@H]3C[C@@](C)(O)[C@@H](OC(=O)CC)[C@H](C)O3)[C@H](N(C)C)[C@H]2O)[C@H]1OC [midecamycin]
inactive: 1 nM -1.27% | 8.33 nM -3.06% | 100 nM -2.36% | 833.33 nM -0.5% | 10000 nM -0.33%

Cc1cc(=O)oc2c(C=O)c(O)ccc12
inactive: 1 nM 0.13% | 8.33 nM 2.74% | 100 nM 1.64% | 833.33 nM 2.83% | 10000 nM 6.12%

C[C@@H](O)[C@H]1C(=O)N2C(C(=O)O)=C([C@H]3CCCO3)S[C@H]12 [faropenem]
inactive: 1 nM -0.32% | 8.33 nM -0.11% | 100 nM 1.66% | 833.33 nM 0.92% | 10000 nM 1.61%

Nc1nc(=O)n([C@@H]2O[C@H](CO)[C@@H](O)[C@@H]2F)cc1I [fiacitabine]
inactive: 1 nM -1.38% | 8.33 nM -1.55% | 100 nM 2.03% | 833.33 nM -1.22% | 10000 nM -0.56%

CCN[C@@H](C)Cc1cccc(C(F)(F)F)c1 [dexfenfluramine]
inactive: 1 nM 1.76% | 8.33 nM -0.09% | 100 nM 2.9% | 833.33 nM -3.54% | 10000 nM 0.8%

Cc1ncc(-c2csc(N=C(N)N)n2)[nH]1 [zaltidine]
inactive: 1 nM 2.21% | 8.33 nM -0.85% | 100 nM -3.06% | 833.33 nM -1.56% | 10000 nM -0.54%

O=C(O)c1cc(O)c2c3nc4ccccc4oc-3cc(=O)c2n1 [pirenoxine]
inactive: 1 nM 0.17% | 8.33 nM 3.09% | 100 nM 2.36% | 833.33 nM -0.17% | 10000 nM 3.17%

CC[N+](C)(CC)CCOC(=O)C(O)(c1ccccc1)C1CCCCC1 (stereo not given) [oxyphenonium]
inactive: 1 nM -1.8% | 8.33 nM -1.33% | 100 nM -2.81% | 833.33 nM 0.58% | 10000 nM -1.5%

CCCCc1ccc(C(N)=O)nc1 [bupicomide]
inactive: 1 nM 2.98% | 8.33 nM 0.4% | 100 nM -0.52% | 833.33 nM -0.04% | 10000 nM 3.08%

C=CCN1C[C@H](C)N([C@H](c2ccc(C(=O)N(CC)CC)cc2)c2cccc(OC)c2)C[C@H]1C
inactive: 1 nM -0.66% | 8.33 nM 1.28% | 100 nM 1.71% | 833.33 nM -0.17% | 10000 nM -1.85%

N#CN=C(NCCCCCCOc1ccc(Cl)cc1)Nc1ccncc1
inactive: 1 nM 0.77% | 8.33 nM -0.03% | 100 nM -4.25% | 833.33 nM -15% | 10000 nM -17.4%

c1ccc(-c2n[nH]c3c2oc2ccccc23)cc1
inactive: 1 nM -0.45% | 8.33 nM -5.74% | 100 nM 1% | 833.33 nM 2.4% | 10000 nM -0.82%

O=C1c2cccc(O)c2C(=O)c2c(O)cc(CO)cc21 [aloe-emodin]
inactive: 1 nM -3.13% | 8.33 nM -0.39% | 100 nM -0.52% | 833.33 nM -3% | 10000 nM -2.43%

CC1Nc2ccc(Cl)cc2S(=O)(=O)N1 (stereo not given)
inactive: 1 nM 0.09% | 8.33 nM 1.51% | 100 nM -2.37% | 833.33 nM 1.75% | 10000 nM 2.76%

CN1C(=O)CC(C)(c2ccccc2)C1=O (stereo not given) [methsuximide]
inactive: 1 nM -1.1% | 8.33 nM 0% | 100 nM 1.03% | 833.33 nM 0.88% | 10000 nM -0.14%

CCCCC(=O)O[C@]1(C(=O)CO)[C@@H](C)C[C@H]2[C@@H]3CCC4=CC(=O)C=C[C@]4(C)[C@@]3(F)[C@@H](O)C[C@@]21C
inactive: 1 nM -3% | 8.33 nM -2.7% | 100 nM -2.96% | 833.33 nM -2.78% | 10000 nM -4.48%

O=C1C[C@@H]2OCC=C3CN4CC[C@]56c7ccccc7N1[C@H]5[C@H]2[C@H]3C[C@H]46 [strychnine]
inactive: 1 nM -0.53% | 8.33 nM 0.64% | 100 nM 5.93% | 833.33 nM 3.93% | 10000 nM 1.26%

COc1ccc(-c2cc(=O)c3c(O)cc(O)cc3o2)cc1O [diosmetin]
inactive: 1 nM -0.61% | 8.33 nM -0.9% | 100 nM -1.66% | 833.33 nM -3.02% | 10000 nM 2.95%

OB1OCc2cc(F)ccc21 [tavaborole]
inactive: 1 nM -0.98% | 8.33 nM 1.46% | 100 nM -1.21% | 833.33 nM 2.11% | 10000 nM -2.53%

CC(=O)OC[C@H](N)C(=O)O [O-acetyl-L-serine]
inactive: 1 nM 0.15% | 8.33 nM 1.11% | 100 nM 1.58% | 833.33 nM 1.65% | 10000 nM -0.72%

CN[C@H]1CN(c2ccc3c(=O)c(C(=O)O)cn(-c4nccs4)c3n2)C[C@@H]1OC [voreloxin]
inactive: 1 nM 0.95% | 8.33 nM -1.14% | 100 nM 2.62% | 833.33 nM -0.72% | 10000 nM 0.56%

O=C(CBr)N1CC([N+](=O)[O-])([N+](=O)[O-])C1
inactive: 1 nM 1.69% | 8.33 nM -0.07% | 100 nM -1.43% | 833.33 nM -1.12% | 10000 nM 0.95%

O=C(Nc1cccnc1)c1cc(-c2ccnc(F)c2)ccc1OCc1ccccc1
inactive: 1 nM 2.42% | 8.33 nM -0.98% | 100 nM 4.16% | 833.33 nM 4.08% | 10000 nM 3.44%

CN1C(=O)N(c2cc(Cl)cc(Cl)c2)C(=O)[C@]12CN(c1ccc(C(=O)O)cn1)C[C@H]2c1ccc(C#N)cc1
inactive: 1 nM 1.7% | 8.33 nM 0.43% | 100 nM 1.42% | 833.33 nM 1.84% | 10000 nM 1.57%

CC(C)(C)[C@H]1CC[C@H](CC2=C(O)C(=O)c3ccccc3C2=O)CC1 [buparvaquone]
inactive: 1 nM 1.01% | 8.33 nM 3.57% | 100 nM 2.36% | 833.33 nM 0.32% | 10000 nM -5.12%

O=C(OCCN1CCCCC1)c1c[nH]c2ccccc12
inactive: 1 nM 0.38% | 8.33 nM 2.59% | 100 nM 1.63% | 833.33 nM -1.42% | 10000 nM -6.53%

Cc1ccc(S(=O)(=O)NCl)cc1 [chloramine-T]
inactive: 1 nM 1.46% | 8.33 nM 3.35% | 100 nM 1.32% | 833.33 nM 0.02% | 10000 nM -5.13%

CC(C)(C)CC(C)(C)c1ccc(OCCOCC[N+](C)(C)Cc2ccccc2)cc1 [benzethonium]
inactive: 1 nM -8.35% | 8.33 nM -10.6% | 100 nM -12.9% | 833.33 nM -9.21% | 10000 nM -15.1%

CC1(CN2CCC(n3c(=O)[nH]c4ccccc43)CC2)OCc2ccccc2-n2cccc21 (stereo not given) [zaldaride]
inactive: 1 nM 4.94% | 8.33 nM -0.44% | 100 nM 4.25% | 833.33 nM -2.81% | 10000 nM -4.06%

— the supplement of paper PMC13380429
